Compound activity as filed in PubChem BioAssay.
ALDH1A1 inh = ALDH1A1 (human) enzyme inhibition. P00352. Purified ALDH1A1, NADH fluorescence, propionaldehyde substrate. Potency, µM (doses to about 75.3 µM), for the others: at the highest dose activity, negative = inhibition, hits mostly inhibitors. 220,000 compounds, 7.3% hits. AID 1030; active means well fitted inhibition curve with a large enough effect, not every such curve was filed as active; inconclusive means small, poorly fitted or top-dose-only effect, or another doubt; inactive means no such curve, though single readings can be large or run the other way;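 further: plate controls were no enzyme wells and a reference inhibitor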
Target sequence (P00352 whole entry, looked up): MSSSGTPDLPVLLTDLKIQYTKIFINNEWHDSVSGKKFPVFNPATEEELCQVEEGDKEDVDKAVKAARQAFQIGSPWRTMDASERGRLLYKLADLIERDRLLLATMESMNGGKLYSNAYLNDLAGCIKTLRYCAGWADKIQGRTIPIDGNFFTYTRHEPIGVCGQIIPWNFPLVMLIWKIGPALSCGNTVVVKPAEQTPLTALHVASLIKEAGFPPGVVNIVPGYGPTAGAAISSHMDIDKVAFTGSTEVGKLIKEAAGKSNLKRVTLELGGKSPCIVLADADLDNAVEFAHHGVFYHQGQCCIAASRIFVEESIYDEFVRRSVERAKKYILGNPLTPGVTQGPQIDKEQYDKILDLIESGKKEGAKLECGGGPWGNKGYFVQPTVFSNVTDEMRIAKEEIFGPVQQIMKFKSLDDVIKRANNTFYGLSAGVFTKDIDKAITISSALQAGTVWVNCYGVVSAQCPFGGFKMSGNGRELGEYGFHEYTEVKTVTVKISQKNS
NPSR antagonist = antagonists of human neuropeptide S receptor cAMP signaling; CHO-NPSR cells, cAMP TR-FRET, antagonist mode; Potency, µM (series often up to 38.3 µM), inactives show at the highest dose activity change, negative = inhibition, most hits filed as inhibitors; AID 1461; Q6W5P4; 220,000 compounds, 1% hits; further: nearly all actives have a fitted effect of over 50% in size
Tau fluor counter = counter-screen for tau fibril formation inhibitors | tau K18 P301L Alexa594 fluorescence, heparin fibrillization | Potency, µM (titrated, usually from 57.7 µM), inactives show at the top dose activity change, negative = decrease | AID 1463 | 280,000 compounds, 0.93% hits; further: nearly all actives have a fitted effect of over 55% in size
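Human K18 P301L tau (15 uM unlabeled plus 0.24 uM Alexa 594-labeled, final) in 100 mM sodium acetate pH 7 was mixed with compound and 20 uM heparin and incubated 6 hr at 37 C.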
Tau ThT inhib = tau fibrillization inhibition (ThT binding); AID 1460; Potency, µM (top dose mostly 57.4 µM), for inactives: at the highest dose activity, negative = inhibition, actives largely listed as inhibitors; recombinant tau K18 P301L, heparin-induced fibrillization, ThT fluorescence; 270,000 compounds, 2.1% hits; further: nearly all actives have a fitted effect of over 55% in size
Target sequence (P10636 561-689 P618L limits assumed): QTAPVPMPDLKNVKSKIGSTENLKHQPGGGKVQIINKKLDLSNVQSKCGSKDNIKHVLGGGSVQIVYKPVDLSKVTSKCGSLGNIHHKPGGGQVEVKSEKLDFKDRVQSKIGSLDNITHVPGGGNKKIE
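Using a mix of unlabeled (15 uM) and Alexa 594-labeled (0.24 uM) tau K18 P301L, heparin-triggered fibrillization over 6 hr at 37 C was scored by ThT fluorescence.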
Tau fibril FP = inhibitors of human tau fibril formation | P10636 | K18 P301L tau heparin fibrillization, Alexa594 FP, 6 h | Potency, µM (titrated, usually from 57.7 µM), without a hit: at the top dose activity, negative = inhibition, hits mostly inhibitors | 280,000 compounds, 0.39% hits | AID 1468; further: nearly all actives have a fitted effect of over 55% in size
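Human tau K18 […] P301L fragment, 15 uM unlabeled plus 0.24 uM Alexa 594-labeled tau (final), with compound and 20 uM heparin in 100 mM sodium acetate pH 7; 6 hr at 37 C, then Alexa 594 FP read.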
HPGD block = HPGD (human) dehydrogenase inhibition | P15428 | purified HPGD, NADH fluorescence kinetic, PGE2 substrate | Potency, µM, without a hit: at the highest dose activity change, negative = inhibition, actives largely listed as inhibitors | 150,000 compounds, 4.3% hits | AID 894; active means well fitted inhibition curve with a large enough effect, not every such curve was filed as active; inconclusive means small, poorly fitted or top-dose-only effect, or another doubt; inactive means no such curve, though single readings can be large or run the other way
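20 nM HPGD preincubated 15 min at room temperature with compound in 50 mM Tris-HCl pH 8, 0.01% Tween 20. Started with 1 mM NAD+ and 30 uM prostaglandin E2; NADH fluorescence (360/450 nm) read 5 times over 30-s intervals, last minus first.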
The depositor's hits bear a star; ? = inconclusive; · = no result shown; ! = not confirmed by another sample; [ ] = dose if it differs, or a comment. An excerpt weighted towards active compounds, which were near 9.5% of everything screened. Unless noted, the call rests on the fitted dose curve; in most records, active means well fitted curve in the direction sought with a large enough effect; inconclusive means small, poorly fitted or top-dose-only effect, or another doubt; inactive means no such curve, though single readings can be large; an effect the other way counts as inactive or inconclusive. Unless noted, on the % scale 0 is the no-effect control and ±100 the full control effect; potency means the concentration at half of the fitted maximal effect.

SMILES | ALDH1A1 inh | NPSR antagonist | Tau fluor counter | Tau ThT inhib | Tau fibril FP | HPGD block
Cc1cc(SCC(=O)c2ccccc2)nc2ccccc12 | -5%[13.5 µM] | · | · | · | · | -25%
COc1ccc(-c2n(CC(=O)OC3CC(C)CCC3C(C)C)c3ccccc3[n+]2C)cc1 (stereo not drawn) | 6.3µM* | 15% | -10% | ? | -2% | ·
COc1ccc(NS(=O)(=O)c2cc(Cl)ccc2Cl)cc1S(=O)(=O)N1CCCCC1 | -6% | -23% | -14% | 4% | -7% | ·
COc1ccc(CCNC(=O)CSc2nnnn2-c2ccccc2)cc1 | 1.6µM* | -1%[46.1 µM] | 1% | -1% | 2% | -5%
COc1ccc(Nc2ccc3cc(S(=O)(=O)N4CCCC4)ccc3n2)cc1OC | · | · | 11µM*[quencher] | ? | 11% | ·
COc1ccc(-c2nnc(SCC(=O)Nc3c(C)cccc3C)nc2-c2ccc(OC)cc2)cc1 | · | · | -10% | -1% | -8% | ·
O=C(CN(Cc1ccccc1)S(=O)(=O)c1ccc(Br)cc1)NCc1ccco1 | 13µM* | ? | -19% | -21% | 4% | -19%
Cc1ccc2cc(C(c3nnnn3C3CCCC3)N(Cc3cccnc3)Cc3ccco3)c(=O)[nH]c2c1 (stereo not drawn) | ? | ? | 6% | -1% | 4% | -7%
CN1C2C=C3C(C#N)=C(N)C(C#N)(C#N)[C@H](c4c(F)cccc4F)[C@H]3C1CC2 (stereo partly drawn) | ? | -13%[46.1 µM] | -19% | 14µM* | ? | -9%
CC(C)CSc1n[nH]c(=S)s1 | 0.63µM* | 11% | -2% | -7% | -3% | ·
CCOC(=O)C1CCN(C(=O)CSCCSCC(=O)N2CCC(C(=O)OCC)CC2)CC1 | 11µM* | -11%[46.1 µM] | 2% | -17% | 1% | -10%
CCOC(=O)OCC1OC(c2ccccc2)C=CC1Oc1ccc2oc(=O)cc(C)c2c1 (stereo not drawn) | ? | · | -6%[11.6 µM] | -3%[11.5 µM] | -3%[11.6 µM] | ·
O=C(c1cc2c(cc1Br)OCCCO2)N1CCCCC1 | 9% | 4% | 6% | 3% | -1% | 2.2µM*
CCNc1nc(N)c(C(=O)c2ccc(Cl)s2)s1 | -6% | -27%[46.1 µM] | ? | 13µM* | 8% | -20%
CCOC(=O)CN1C(=O)S/C(=C/c2ccc(OC)c([N+](=O)[O-])c2)C1=O | 13µM* | 2% | 0% | -2% | 6% | 16µM*
O=C(Cn1c(=O)n(-c2ccccc2)c(=O)c2c3c(sc21)CCCC3)Nc1cccc(F)c1 | · | · | -10% | ? | -18% | ·
O=C(OCC1OC2C(Oc3nc(=O)ccn32)C1O)c1ccccc1 (stereo not drawn) | ? | -15%[46.1 µM] | 4% | 2% | 4% | -14%
Cc1ccc(-c2csc(NC(=O)Cc3ccc(F)cc3)n2)o1 | 3.5µM* | -23% | ? | ? | -12% | ·
Cc1cccc(OCC(=O)Nc2ccc3nc(Nc4cccc(Cl)c4)cc(C)c3c2)c1 | · | · | ? | ? | -7% | ·
COc1cccc(NC(=O)N(Cc2c[nH]c3ccccc23)C2CCCCCC2)c1 | · | · | ? | -12% | -17% | ·
Cc1cc(-c2nn(-c3ccccc3)cc2/C=C2\SC(N)=NC2=O)ccc1OC(C)C | ? | -29%[46.1 µM] | ? | -1% | 3.2µM* | ?
Cc1cccc(C)c1-n1ncc(C(=O)N2CCN(c3ncccn3)CC2)c1C1CCN(C(=O)OC(C)(C)C)CC1 | · | · | -5% | -11% | 0% | ·
COC1=C(C(=O)c2ccccc2)C(=O)C2(CC=C(C)C)C[C@H](C(=O)OCC(F)(F)F)C(C)(C)[C@@]1(CC=C(C)C)C2=O (tested in a mixture with another compound) | -8% | · | -3% | 0% | 11% | -12%
CC(C)(C)NC(=O)C(c1ccncc1)N(Cc1ccc(F)cc1)C(=O)c1ccc(-c2ccccc2)[nH]1 (stereo not drawn) | ? | -49% | -18% | ? | -1% | ·
Cn1nc(C(=O)Nc2sc3c(c2C#N)CCCC3)ccc1=O | 2.2µM* | -12% | -6% | ? | -3% | ·
SMILES | ALDH1A1 inh | NPSR antagonist | Tau fluor counter | Tau ThT inhib | Tau fibril FP | HPGD block
COC(=O)c1ccc2c(c1O)C(=O)c1ccccc1C2=O | 11% | 10%[46.1 µM] | ? | 5.6µM* | -3% | -17%
CC/C(=N/Nc1ccccc1)c1cnnc(-c2ccccc2)n1 | 10µM* | -30% | 0% | ? | -3% | -19%
Cc1c(C(=O)Nc2ccccc2)sc2nc[nH]c(=O)c12 | 4% | 13% | -1% | -10% | 14% | -20%
Oc1ccc(C=Nc2cccc3ncccc23)c(O)c1 | -2% | -17%[46.1 µM] | -17% | ? | -9% | -7%
CCOC(=O)N1CCN(c2ncnc3c2[nH]c2ccc(F)cc23)CC1 | -13% | -20%[46.1 µM] | -30% | ? | 7% | -21%
Cc1ccc(SCCNC(=O)C(C)C)cc1 | 5% | -7%[46.1 µM] | -1% | 0% | -4% | -27%
CCN1C(=O)/C(=C/c2cccs2)N(C)C1=S | ? | 4%[46.1 µM] | -13% | ? | -6% | -22%
COc1ccc(C(=O)c2sc(Nc3ccccc3)c(C(=O)Nc3ccc(OC)c(OC)c3)c2N)cc1 | 18µM* | -27%[46.1 µM] | 16µM*[quencher] | 16µM* | ? | -14%
Cc1ccc(-n2c(C)cc(-c3csc(N)n3)c2C)cc1 | -2% | -23% | -24% | ? | -3% | -13%
CCOC(=O)C(CSCC(=O)c1ccc(Cl)cc1Cl)NC(=O)OC(C)(C)C (stereo not drawn) | 7.9µM* | -20%[46.1 µM] | -13% | ? | -1% | ?
CCN(CC(=O)Nc1ccc(N2CCOCC2)cc1)C(=O)COc1ccccc1OC | 5% | 17% | -6% | -6% | -1% | ·
COc1ccc(NCc2nnc(SCC(=O)Nc3cc(C)cc(C)c3)o2)cc1 | 3.2µM* | -11%[46.1 µM] | ? | ? | -9% | -29%
Cc1cc(C)cc(NS(=O)(=O)c2ccc3[nH]cc(C(=O)NC4CCCCC4)c(=O)c3c2)c1 | · | · | ? | ? | 7.9µM* | ·
Cc1ccccc1Nc1nnc(SCc2cc([N+](=O)[O-])cc3c2OCOC3)s1 | ? | -29%[46.1 µM] | ? | -6% | 7% | 14µM*
COCCNc1nc(-c2cc(C)n(CCc3ccc(OC)cc3)c2C)cs1 | 10µM* | 4% | -20% | ? | -13% | ·
COc1ccc(C2=NN(C(N)=S)C(c3ccccc3)C2)cc1 (stereo not drawn) | 7.5µM* | -27% | -14% | -10% | -3% | ·
CC1CCN(C(=O)c2ccc(CSc3nc4ccncc4n3Cc3ccc(F)cc3)cc2)CC1 | -8% | -4% | -11% | -13% | 7% | 0.79µM*
CCOC(=O)C(CC)(CC)C(=O)/C=C/c1ccc(Br)cc1 | ? | ? | -5% | -20% | -1% | -12%
